In PubChem BioAssay AID588343 (Broad Institute, 2011):
In all, about 1,200 compounds went through this assay and about 650 (54%) were called active. About 5% were inconclusive and are not listed.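 Rule for the calls: active = signal-lowering curve whose fitted half-maximal concentration is at or below ten times the top valid dose tested; inconclusive = flat curve with 30 to 70% inhibition, or poor fit; inactive = signal increase, flat within 30%, or potency beyond limit.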 The set was probably picked from earlier hits. Not all results are given here. Entries with a potency or affinity are not part of this list.

assay: inhibitors of LMP1-driven NF-kB reporter, dose response, cell-based, HEK293, luciferase, cherry-pick (AID 588343); settings: HEK293 LMP1 TES2 NF-kB luciferase reporter, 16 h; series mostly up to 35 µM

outcome, inactive:
CC(=O)Nc1ccc(OCC(O)CNC(C)C)cc1 (stereo not given)
Cc1ccnc(NC(=O)c2cccc(NC(=O)c3ccc(Cl)c(Cl)c3)c2)c1
CCOc1ccc(NC(=O)Cn2cc(C(=O)CC)c3ccccc32)cc1
Cc1cc(OCC(=O)Nc2cnn(CCCC(=O)O)c2)ccc1Cl
COC(=O)c1cccc(COC(=O)c2ccccc2NC(=O)c2ccco2)c1
COc1ccc(NC(=O)Cn2nnc(C(=O)NCc3ccccc3)c2N)c(OC)c1
COc1cccc(-c2nc(NCc3ccccc3)c3ccccc3n2)c1O
COc1ccc(C(CNC(=O)Nc2ccccc2)N2CCN(C)CC2)cc1 (stereo not given)
C=CCN(c1ccc(C(=O)Nc2ccc3c(c2)n(C)c(=O)n3C)cc1)S(C)(=O)=O
Cn1cccc1CC(=O)NNC(=S)Nc1ccccc1Cl
COc1ccc(NC(=O)C[C@H]2C(=O)N(CCc3ccccc3)C[C@@H]2c2ccc(OC)cc2)cc1
O=C(Nc1ccc2c(c1)C(=O)OC2)c1ccc(C(F)(F)F)cc1
COc1ccc(NC(=O)NCCN2CCc3ccccc3C2)cc1
CCNc1nc(CN2CCOCC2)nc2sc3c(c12)CCC3
COc1cccc(C2Nc3ccc4ccccc4c3C3=C2C(=O)CC(C)(C)C3)c1OCC(=O)O (stereo not given)
O=C(CN1C(=O)CCOc2ccccc21)Nc1ccc(Cl)c(S(=O)(=O)N2CCOCC2)c1
COc1ccc(C(c2sc3nc(C)nn3c2O)N2CCC(C(N)=O)CC2)cc1OC (stereo not given)
CC1=C(CC(=O)O)c2cc(F)ccc2C1=Cc1ccc(S(C)(=O)=O)cc1
COc1ccc(NC(=O)N(CCN2CCCC2)Cc2cc3cc(OC)c(OC)cc3[nH]c2=O)cc1
O=C(Nc1ncc(Br)s1)C(Cc1ccccc1)n1cccc1 (stereo not given)
CCOC(=O)c1cc(-c2ccccc2)n(CC(=O)Nc2cccc(OC)c2)c1C
CC(=NNC(=S)N1CCCCCC1)c1cccc2cccnc12
COc1ccc(OC)c(S(=O)(=O)NC(C)CCc2ccccc2)c1 (stereo not given)
Cc1ccc2oc(C(=O)Nc3ccc(S(=O)(=O)Nc4onc(C)c4C)cc3)c(C)c2c1
O=C(NCC1CCOCC1)c1ccc(OC2CCN(Cc3ccccn3)CC2)cc1
COCCCNCC1C(Oc2ccc(Cl)cc2)C(=O)N1c1ccccc1C (stereo not given)
Cc1sc2ncn(CC(=O)N3CCC(C(N)=O)CC3)c(=O)c2c1S(=O)(=O)N1CCOCC1
Cc1ccc(CCNC(=O)CCc2nc3ccccc3[nH]2)cc1
CCN(Cc1ccncc1)C(=O)CCc1ccccc1
CN(C)S(=O)(=O)c1ccc(Cl)c(C(=O)NCCNC(=O)c2cc(S(=O)(=O)N(C)C)ccc2Cl)c1
COc1cc(N)c(Cl)cc1C(=O)NC1CCN(Cc2ccccc2)CC1
NC(=O)CC(NC(=O)c1ccccc1)c1ccc(NC2CCN(Cc3ccccc3)CC2)c([N+](=O)[O-])c1 (stereo not given)
O=C(N/N=C(/CC(=O)c1cccs1)C(F)(F)F)c1ccc(O)cc1
CN1CCN(CCOc2ccc(Cc3ccccc3)cc2)CC1
Cn1c(=O)[nH]c(=O)c2c1nc(CN1CCOCC1)n2CCCc1ccccc1
CCn1c2ccccc2c2cc(NC(=O)c3ccccc3-c3ccccc3C(=O)O)ccc21
CS(=O)(=O)N(CC(=O)Nc1ccc(F)cc1F)C1CCCCC1
O=[N+]([O-])c1ccc(/C=N/Nc2cc(Cl)nc(-c3ccccc3)n2)cc1
COC(=O)C1=C(C)N(c2cc(C)cc(C)c2)/C(=C/c2ccc(O)cc2)C1=O
COC(=O)c1ccc(/C=C(/NC(=O)c2ccccc2)C(=O)N2CCOCC2)cc1
CC[C@H]1OC(=O)[C@H](C)[C@@H](O[C@H]2C[C@@](C)(OC)[C@@H](O)[C@H](C)O2)[C@H](C)[C@@H](O[C@@H]2O[C@H](C)C[C@H](N(C)C)[C@H]2O)[C@](C)(O)C[C@@H](C)C(=NOCOCCOC)[C@H](C)[C@@H](O)[C@]1(C)O
Cc1nnc(NC(=O)CSc2nnc(Cc3cccn3C)n2CCc2ccccc2)s1
Cc1ccnc(SCCn2c(N3CCN(c4ccccc4)CC3)nc3c2c(=O)[nH]c(=O)n3C)n1
CSc1nc(N)nc(SCC(=O)C23CC4CC(CC(C4)C2)C3)c1C#N
O=C(O)/C=C/c1ccc(Cn2ccnc2)cc1
Oc1[nH]c2ccccc2c1N=Nc1c(F)c(F)c(Cl)c(F)c1F
CC(C(=O)N=Nc1c(O)[nH]c2ccccc12)n1cnc2ccccc2c1=O (stereo not given)
O=C(CCc1ccccc1Cl)N1CCN(S(=O)(=O)c2ccccc2)CC1
COc1ccc(-c2cnc(NCc3cc4c(cc3[N+](=O)[O-])OCO4)n2C)cc1
CC(C)c1nnc(NC(=O)c2ccc(N3C(=O)CCC3=O)cc2)s1
COC(=O)C(NS(=O)(=O)c1ccc(N2CCCC2=O)cc1)c1ccccc1 (stereo not given)
Cn1nc(-c2ccc(N3CCOCC3)c(NS(=O)(=O)c3ccccc3)c2)c2ccccc2c1=O
COc1ccc(OC)c2c1sc(=NC(=O)c1ccco1)n2C
CCCCCC(=O)N1C[C@@H](O)[C@H](n2cc(C3CC3)nn2)C[C@@H]1c1ccc(C)cc1
CCCc1cc(=O)[nH]c(SCC(=O)NC2CCCCC2)n1
CN1C(=O)C(CC(=O)NC2CCCCC2)SC1=Nc1ccccc1 (stereo not given)
COc1ccc(S(=O)(=O)NC(CC(=O)NCc2ccco2)C(C)C)cc1 (stereo not given)
COc1ccc(C(=O)CSc2nnc(Cc3ccccc3)o2)cc1
CCOC(=O)N1CCC(n2c(=S)[nH]c3ccccc3c2=O)CC1
CCOCCCn1cnc2c3cc(F)ccc3n(C)c2c1=O
COc1cc(Cl)cc(C(c2c(C(=O)O)[nH]c3ccccc23)c2c(C(=O)O)[nH]c3ccccc23)c1O
COc1ccc(CCNC(=O)CSc2ccsc2[N+](=O)[O-])cc1OC
COc1ccc(CCNC(=O)CSC(=O)c2ccccc2)cc1OC
O=C(c1noc2c1CCCC2)N1CCCCC1
COc1cc(/C=C(\C#N)c2ccccn2)ccc1OCc1ccccc1Cl
COCCN1Cc2cccc(C(=O)N3CCN(c4cc(C)ccc4C)CC3)c2C1=O
O=C(c1ccco1)N1CCN(S(=O)(=O)/C=C/c2ccccc2)CC1
CCOC(=O)c1ccc(NC(=O)CSc2nc(N3CCOCC3)nc(N3CCOCC3)n2)cc1
O=C(c1cccs1)N1CC=C(c2ccccc2)CC1
Cn1cc(S(=O)(=O)N2CCN(C(=O)c3ccco3)CC2)c(=O)n(C)c1=O
CCN(CC(=O)Nc1ccc(NC(C)=O)cc1)C(=O)c1cccnc1Sc1ccc(C)c(C)c1
CCOC(=O)c1ccc(NC(=S)N2CCSC2c2ccc(OC)cc2)cc1 (stereo not given)
COC(=O)C1=C(C)NC(C)=C(C(=O)OCC(C)C)C1c1ccccc1[N+](=O)[O-] (stereo not given)
O=C(O)C1CC(=O)N(c2ccc(Br)cc2)C1 (stereo not given)
CCCC(C)NC(C)C(=O)NC1CCCC1 (stereo not given)
CCCCCCNC(=O)O[C@]12C[C@@H](C(=O)OC)[C@@H](C(=O)OC)C[C@@]1(O)CN(S(=O)(=O)c1ccc(C)cc1)C2
Cc1nc(N)nc(SCc2ccc([N+](=O)[O-])cc2)c1N
Brc1cccc(-c2cnco2)c1
CC(C)NCC(O)COc1cccc2ccccc12 (stereo not given)
Cc1ccc(NC(=S)NCc2cccs2)cc1
Cc1ccc(CCNC(=O)Cc2ccc(NC3=NC4CS(=O)(=O)CC4S3)cc2)cc1 (stereo not given)
CC1=CC(=NOC(=O)/C=C/c2ccccc2)C=C(C)C1=O
CCC(=O)OC1c2ccccc2C(=O)N1Cc1ccccc1 (stereo not given)
O=C1CC(c2ccccc2)Oc2ccccc21 (stereo not given)
COc1ccccc1C1(CC(=O)O)CCOC(C)(C)C1 (stereo not given)
O=C(Cn1cc(CNC(=O)C2CCCCC2)nn1)Nc1cc(C(F)(F)F)ccc1Cl
COC(=O)c1[nH]c2ccc(C)cc2c1NC(=O)NC1CCCCC1
O=C(NCCCN1CCCCC1)c1ccc2c(c1)NC(=O)c1ccccc1S2
Cn1cc(CC(=O)NCCCN2CCCC2)c2ccccc21
COc1ccc(S(=O)(=O)N2CCC(C(=O)NC3CC3)CC2)cc1OC
CCCNC(=O)N1CCN(S(=O)(=O)c2ccc(C)c(C)c2)CC1
O=C(O)c1ccc(-n2cncn2)c([N+](=O)[O-])c1
O=S(=O)(N/N=C/c1ccccc1F)c1ccccc1
CCSc1nc2ccc(OC)cc2cc1C#N
O=[N+]([O-])c1cc(/C=N\O)ccc1Oc1ccc(F)cc1
CCOC(=O)c1sc2nc(C)nc(NCc3ccccc3)c2c1C
Cn1c(=O)c2ncn(CC(=O)O)c2n(C)c1=O
COc1ccc(C(Nc2ccccn2)c2oc(CO)cc(=O)c2O)cc1 (stereo not given)
Cc1ccc2c(c1)N(CC(=O)N1CCCC1)C(=O)c1cccnc1O2
O=C(NCc1ccccc1Cl)C1CCCN1S(=O)(=O)c1ccc(F)cc1 (stereo not given)
COc1ccc(S(=O)(=O)N2CCN(CC(=O)Nc3ccc(C)c(F)c3)CC2)cc1
N=C1S/C(=C\c2ccccc2)C(=O)N1c1ccc(F)cc1
CC1S/C(=C(\C#N)C(=O)NCc2ccco2)N(Cc2ccco2)C1=O (stereo not given)
O=C1c2ccccc2C(Nc2cccnc2)N1Cc1ccccc1 (stereo not given)
Cc1ccc(C2=C/C(=C\c3cccnc3)C(=O)O2)cc1
